PubChem BioAssay (NCATS)
Results filed as inconclusive are left out. The source made the active and inactive calls. Calls come from the whole dose curve; as a rule, active = well fitted cell-killing curve with a large enough effect; inconclusive = small, poorly fitted or top-dose-only effect; inactive = flat fitted curve, though single readings scatter.

assay: qHTS of pediatric cancer cell lines to identify multiple opportunities for drug repurposing: Primary screen for Rh18 cells (AID 1347102); conditions: Rh18 rhabdomyosarcoma viability, CellTiter-Glo luminescence, 48 h; series mostly up to 46 µM; activity change, negative = cytotoxic: at the top concentration; note: nearly all actives have a fitted effect of over 65% in size
Source text: Drug repurposing or repositioning has been offered as a strategy for drug development in oncology programs. This approach has special potential for childhood cancers and other rare or orphan diseases, where the expected return on new drug development has been a disincentive to pharmaceuticals.
In this project we exploit the poly-pharmacology of drugs to discover new indications via phenotypic screening of a panel of 19 well-characterized cell lines derived from solid tumors seen in children and adolescents. The goal is to identify approved drugs with previously unrecognized anticancer properties that has the potential to reveal new mechanisms and biological processes involved in carcinogenesis or drug resistance. We employed a titration-based paradigm (quantitative high-throughput screening or qHTS), where all compounds were tested at multiple concentrations for their effect on cell viability. Concentration-response curves (CRCs) were derived directly from the primary screen, and both potency and efficacy values were used to identify compounds with robust bioactivity profiles. We screened the NIH Chemical Genomics Center (NCGC) Pharmaceutical Collection (NPC) and Mechanism Interrogation Plate (MIPE) small molecule collections of approved and investigational compounds against these cell lines; and measured metabolically active cells after 48 hours of compound treatment as a proxy for cell viability.
Assay Submitter: Nathalia J. Martinez, National Center for Advancing Translational Sciences, National Institutes of Health, Rockville, MD, USA; email: natalia.martinez@nih.gov
[1] Shen, M et al. Quantitative high-throughput phenotypic screening of pediatric cancer cell lines identifies multiple opportunities for drug repurposing. Oncotarget 2017 Dec 19;9(4):4758-4772. PMID 29435139.
The cells were obtained from University of North Carolina (UNC), Pediatric Preclinical Testing Program (PPT), and Coriell Institute (CI).
qHTS cell viability assay:
Cells were assayed in growth media at a density of 500-1,000 cells/well. Five microliters of cells were dispensed into 1,536-well, white, solid-bottom, TC-treated plates (Greiner Bio One) using a multidrop dispenser and incubated at 37 degrees C, 5% CO2, under a humidified atmosphere for 5 hours. Twenty-three nanoliters of compounds and controls (neutral control DMSO or positive control bortezomib at final concentration of 2.3 µM) were subsequently transferred by Kalypsys pintool. For primary screens, the MIPE collection was tested at 11-point dilutions (final concentrations range from 0.78 nM to 46 µM) and the NPC collection at 8-point dilutions (final concentrations range from 0.59 nM to 46 µM). Compounds tested in follow-up screens were assayed at 11-point dilutions. Cells were incubated for 48 hours, followed by addition of 3 µL of CellTiter-Glo (Promega). After a 15 min incubation at room temperature, samples were analyzed for luminescence intensity using a ViewLux High-throughput CCD imager equipped with clear filters.
% is set by controls: 0 for no effect and ±100 for the full control effect; potency is the fitted concentration of half-maximal effect.

| SMILES | Potency | activity change, negative = cytotoxic |
| --- | --- | --- |
| CC(C=CC1=C(C)CCCC1(C)C)=CC=CC(C)=CC(=O)Nc1ccc(O)cc1 | 42900 nM (active) | – |
| C[C@@]12C(=O)OC(=O)[C@@]1(C)C1CCC2O1 | 1870 nM (active) | – |
| OC[C@H]1OC(O)C[C@@H](O)[C@H]1O (stereo not given in full) | – | 22.3% (inactive) |
| CC(C)C[C@H](NC(=O)[C@@H](NC(=O)c1cccc(-c2ccccc2)n1)[C@@H](C)O)B(O)O | 46.9 nM (active) | – |
| CCNC(=O)c1cc2c(-c3cc(OCCN4CCCC4)c(Cl)cc3Cl)nc(N)nc2s1 | 4690 nM (active) | – |
| Oc1cc(-c2nc(-c3ccccc3)[nH]c2-c2ccncc2)ccc1Cl | 13200 nM (active) | – |
| CS(=O)(=O)N1CCc2c(-c3cnc(N)nc3)nc(N3CCOCC3)nc21 | 372 nM (active) | – |
| CCCCCCCCCCCC(CC1OC(=O)C1CCCCCC)OC(=O)C(CC(C)C)NC=O (stereo not given) | – | -23% (inactive) |
| Nc1cccc2c1C(=O)N(C1CCC(=O)NC1=O)C2=O (stereo not given) | – | 0.487% (inactive) |
| Cc1cnc(Nc2ccc(N3CCN(C)CC3)cc2)nc1Nc1cccc(S(=O)(=O)NC(C)(C)C)c1 | 3320 nM (active) | – |
| Nc1nc2c(c(=O)[nH]1)N(C=O)[C@H](CNc1ccc(C(=O)N[C@@H](CCC(=O)O)C(=O)O)cc1)CN2 | – | 7.7% (inactive) |
| CCCCCCCN(CC)CCCC(O)c1ccc(NS(C)(=O)=O)cc1 (stereo not given) | – | 1.58% (inactive) |
| Cc1ccccc1C(=O)Nc1ccc(C(=O)N2CCCC(O)c3cc(Cl)ccc32)c(C)c1 (stereo not given) | – | -4.88% (inactive) |
| O=C(O)C=Cc1ccc(Cn2ccnc2)cc1 | – | 0.836% (inactive) |
| N=c1ccn2c(n1)O[C@H]1[C@@H](O)[C@@H](CO)O[C@H]12 | – | -24.9% (inactive) |
| COc1ccc2cc([S+]([O-])Cc3ncc(C)c(OC)c3C)nc2c1 | – | -19.6% (inactive) |
| Cc1cc(C(=O)NOCCO)c(Nc2ccc(I)cc2F)n(C)c1=O | – | -22.7% (inactive) |
| C=CCNc1c(O)cc2c(O)c1C[C@@H](C)C[C@H](OC)[C@@H](O)[C@@H](C)C=C(C)[C@H](OC(N)=O)[C@@H](OC)C=CC=C(C)C(=O)N2 | 935 nM (active) | – |
| CC(C)C[C@H](NC(=O)CNC(=O)c1cc(Cl)ccc1Cl)B1OC(=O)CC(CC(=O)O)(C(=O)O)O1 (stereo not given in full) | 209 nM (active) | – |
| O=C(C=Cc1ccc(CN(CCO)CCc2c[nH]c3ccccc23)cc1)NO | 105 nM (active) | – |

| SMILES | Potency | activity change, negative = cytotoxic |
| --- | --- | --- |
| COc1ccnc2[nH]cc(C(=O)C(=O)N3CCN(C(=O)c4ccccc4)C[C@@H]3C)c12 | – | 22% (inactive) |
| CN[C@H](CC(C)C)C(=O)N[C@H]1C(=O)N[C@@H](CC(N)=O)C(=O)N[C@@H]2C(=O)N[C@H]3C(=O)N[C@H](C(=O)N[C@H](C(=O)O)c4cc(O)cc(O)c4-c4cc3ccc4O)[C@H](O)c3ccc(c(Cl)c3)Oc3cc2cc(c3O[C@@H]2O[C@H](CO)[C@@H](O)[C@H](O)[C@@H]2O[C@H]2C[C@](C)(N)[C@H](O)[C@H](C)O2)Oc2ccc(cc2Cl)[C@H]1O | – | 7.77% (inactive) |
| FC(F)(F)c1ccc(Nc2nc3ccc(Oc4ccnc(-c5ncc(C(F)(F)F)[nH]5)c4)cc3[nH]2)cc1 | – | 3.15% (inactive) |
| CCN(CC)Cc1ccc2cc(COC(=O)Nc3ccc(C(=O)NO)cc3)ccc2c1 | 743 nM (active) | – |
| CC(=O)N1CCN(c2ccc(OCc3nn(C)c(C)c3-c3cccc4c(CCCOc5cccc6ccccc56)c(C(=O)O)n(Cc5cccnc5)c34)cc2)CC1 | 590 nM (active) | – |
| CC(=O)[C@]1(O)Cc2c(O)c3c(c(O)c2[C@@H](O[C@H]2C[C@H](N)[C@@H](O)[C@H](C)O2)C1)C(=O)c1ccccc1C3=O | 4690 nM (active) | – |
| CC(=O)NC(CS)C(=O)O (stereo not given) | – | 7.13% (inactive) |
| CO[C@@H]1[C@@H](O)[C@H](O)[C@@H](n2c3c(Cl)cccc3c3c4c(c5c6cccc(Cl)c6[nH]c5c32)C(=O)NC4=O)O[C@@H]1CO | 2090 nM (active) | – |
| COc1ccc(Nc2cc(-c3cnc(N)nc3)nc(N3CCOCC3)n2)cn1 | 6620 nM (active) | – |
| O=C(Nc1ccc(Oc2ccnc3[nH]ccc23)c(F)c1)c1cccn(-c2ccc(F)cc2)c1=O | – | 8.76% (inactive) |
| c1coc(CNc2ncnc3nc[nH]c23)c1 | – | -0.305% (inactive) |
| CC(C)(C)[C@H](NC(=O)c1ccc(N)c(Cl)c1)C(=O)N1CCC[C@@H]1C(=O)N[C@H](C#N)CC(=O)O | – | 0.535% [at 4.84 µM] (inactive) |
| COc1cc(C=CC(=O)CC(=O)C=Cc2ccc(O)c(OC)c2)ccc1O | 38200 nM (active) | – |
| CC1(C)O[C@@H]2C[C@H]3[C@@H]4CCC5=CC(=O)C=C[C@]5(C)[C@@H]4[C@@H](O)C[C@]3(C)[C@]2(C(=O)CO)O1 | – | 15.3% (inactive) |
| CC(C=CC(=O)NO)=C[C@@H](C)C(=O)c1ccc(N(C)C)cc1 | 526 nM (active) | – |
| CNC(=O)Nc1ccc(-c2nc(N3CC4CCC(C3)O4)c3cnn(C4CCC5(CC4)OCCO5)c3n2)cc1 | 93.5 nM (active) | – |
| C[N+](C)([O-])CCNc1ccc(NCC[N+](C)(C)[O-])c2c1C(=O)c1c(O)ccc(O)c1C2=O | – | 10.4% (inactive) |
| CC1(C)CC(O)CC(C)(C)N1[O] | – | 2.7% (inactive) |
| C=C(C)[C@@H]1CC[C@]2(C(=O)O)CC[C@]3(C)[C@H](CC[C@@H]4[C@@]5(C)CC[C@H](O)C(C)(C)[C@@H]5CC[C@]43C)[C@@H]12 | – | -1.88% (inactive) |
| CC(=O)OC[C@@H]1O[C@@H](n2ccc(=O)[nH]c2=O)[C@H](OC(C)=O)[C@H]1OC(C)=O | – | 2.38% (inactive) |
